Measured values taken from PubChem BioAssay (NCATS).
Where “and” joins values, the source holds several entries; their conditions need not be identical. Equal entries are not always repeated. Results filed as inconclusive are left out. A call without a number means that no potency is given here. Values without a mark were called inactive. Calls of active or inactive are those of the source. Calls come from the whole dose curve; as a rule, active = well fitted inhibition curve with a large enough effect; inconclusive = small, poorly fitted or top-dose-only effect; inactive = flat fitted curve, though single readings scatter.

Tests used:
PC26 = test: qHTS profiling for inhibitors of Plasmodium falciparum proliferation (AID 504749); details: P. falciparum in erythrocytes, SYBR Green DNA, 72 h; series mostly up to 28.7 µM
Outline: (§1)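 SYBR Green fluorescence (ex 485 nm, em 535 nm) reports parasite DNA after 72 h compound exposure of infected red cells at 0.3% parasitemia, 2.5% hematocrit; signal normalized to 0.29 uM artemisinin and vehicle wells.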

PC49 = test: as above; details: P. falciparum in erythrocytes, SYBR Green DNA, 72 h; series mostly up to 28.7 µM
Outline: as §1

SC27B = test: as above; details: P. falciparum in erythrocytes, SYBR Green DNA, 72 h; series mostly up to 28.7 µM
Outline: as §1

TAB109 = test: as above; details: P. falciparum in erythrocytes, SYBR Green DNA, 72 h; series mostly up to 28.7 µM
Outline: as §1

TAB113 = test: as above; details: P. falciparum in erythrocytes, SYBR Green DNA, 72 h; series mostly up to 28.7 µM
Outline: as §1

TAB165 = test: as above; details: P. falciparum in erythrocytes, SYBR Green DNA, 72 h; series mostly up to 28.7 µM
Outline: as §1

W2 = test: as above; details: P. falciparum in erythrocytes, SYBR Green DNA, 72 h; series mostly up to 28.7 µM
Outline: as §1

KB-3-1 = test: Cytotoxic Profiling of Annotated Libraries Using Quantitative High-Throughput Screening (AID 1296008); details: Five cell lines viability, CellTiter-Glo ATP luminescence, 48-72 h; max response: active compounds read low
Outline: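 Cells exposed to compounds for 48 or 72 hr at 37 degrees Celsius. Viability read as ATP-coupled luminescence with CellTiter-Glo after 10 min at room temperature.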
Note: nearly all actives have a fitted effect of over 60% in size.
Potency is the fitted concentration of half-maximal effect.

Row | Compound | Potency (PC26) | Potency (PC49) | Potency (SC27B) | Potency (TAB109) | Potency (TAB113) | Potency (TAB165) | Potency (W2) | max response (KB-3-1) | Potency (KB-3-1)
1 | O=C(O)[C@H]1CN(C/C=C/P(=O)(O)O)CCN1 | inactive | inactive | inactive | inactive | inactive | inactive | inactive | 9.65% | –
2 | CCOc1ccc(S(=O)(=O)O)c2cccnc12 | inactive | inactive | inactive | inactive | inactive | inactive | inactive | 5.36% | –
3 | Cc1ccc(C(C)(C)c2ccc(C)cc2)cc1 | inactive | inactive | inactive | inactive | inactive | inactive | inactive | -2.63% | –
4 | CC(C)c1nc(N(C)S(C)(=O)=O)nc(-c2ccc(F)cc2)c1/C=C/C(O)CC(O)CC(=O)O (configuration not stated) | inactive | inactive | inactive | inactive | inactive | inactive | inactive | 0.926% | –
5 | S=C1SCN(Cc2ccccc2)CN1Cc1ccccc1 | inactive | inactive | inactive | inactive | inactive | inactive | inactive | 37.7% | –
6 | COc1cc(NCCCC(C)N)c2ncccc2c1 (configuration not stated) | 1.69 µM (active) | inactive | 11.2 µM (active) | 4.47 µM (active) | 8.91 µM (active) | 2.24 µM (active) | 1.51 µM (active) | -4.33% | –
7 | Cc1ccc(S(=O)(=O)NCl)cc1 | inactive | inactive | inactive | inactive | inactive | inactive | inactive | 2.64% | –
8 | CC(=O)N=c1sc(S(N)(=O)=O)nn1C | inactive | inactive | inactive | inactive | inactive | inactive | inactive | 21.5% | –
9 | Cc1ncc[nH]1 | inactive | inactive | inactive | inactive | inactive | inactive | inactive | 3.25% | –
10 | CCOC(C)OCC | inactive | inactive | inactive | inactive | inactive | inactive | inactive | -6.86% | –
11 | COc1ccc(/C=C/C(=O)O)cc1 | inactive | inactive | inactive | inactive | inactive | inactive | inactive | -11.7% | –
12 | CCCOc1cc(N)ccc1C(=O)OCCN(CC)CC | inactive | inactive | inactive | inactive | inactive | inactive | inactive | -11.4% | –
13 | c1ccc2ccccc2c1 | inactive | inactive | inactive | inactive | inactive | inactive | inactive | -0.155% | –
14 | [O]=[Bi][O][Bi]=[O] | inactive | inactive | inactive | inactive | inactive | inactive | inactive | -13.6% | –
15 | CCCCC(CC)CCC(CC(C)C)OS(=O)(=O)O (configuration not stated) | inactive | inactive | inactive | inactive | inactive | inactive | inactive | 11% and -8.89% | –
16 | CC(C)CCC[C@@H](C)[C@H]1CC[C@H]2[C@@H]3CC=C4C[C@@H](O)CC[C@]4(C)[C@H]3CC[C@]12C | inactive | inactive | inactive | inactive | inactive | inactive | inactive | -10.6% | –
17 | OC[C@H]1O[C@@](CO)(O[C@H]2O[C@H](CO)[C@@H](O)[C@H](O)[C@H]2O)[C@@H](O)[C@@H]1O | inactive | inactive | inactive | inactive | inactive | inactive | inactive | 8.24% | –
18 | CCCCCCCCCCCCOCCCN | inactive | inactive | inactive | inactive | inactive | inactive | inactive | -4.56% | –
19 | O=C(O)C1=C(CSc2nnnn2CS(=O)(=O)O)CS[C@@H]2[C@H](NC(=O)[C@H](O)c3ccccc3)C(=O)N12 | inactive | inactive | inactive | inactive | inactive | inactive | inactive | 3.59% | –
20 | Cc1ccccn1 | inactive | inactive | inactive | inactive | inactive | inactive | inactive | -6.48% | –
21 | Cc1cc(-c2ccc(N=Nc3ccc4c(S(=O)(=O)O)cc(S(=O)(=O)O)c(N)c4c3O)c(C)c2)ccc1N=Nc1ccc2c(S(=O)(=O)O)cc(S(=O)(=O)O)c(N)c2c1O | inactive | inactive | inactive | inactive | inactive | inactive | inactive | – | 8.2 µM (active)
22 | OCC(O)CO | inactive | inactive | inactive | inactive | inactive | inactive | inactive | 0.712% | –
23 | CC(CCc1ccc(O)cc1)NCC(O)c1ccc(O)cc1 (configuration not stated) | inactive | inactive | inactive | inactive | inactive | inactive | inactive | 9.04% | –
24 | CCC(C(=O)NC(N)=O)c1ccccc1 (configuration not stated) | inactive | inactive | inactive | inactive | inactive | inactive | inactive | 4% | –
